Experiment [1] is described as follows: qHTS assay to identify small molecule agonists of the sonic hedgehog signaling (Shh) pathway (AID 1259368).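 Also: NIH/3T3-derived 3T3Gli1-Luc cells carrying a stable Gli1-driven firefly luciferase reporter; series mostly up to about 92 µM; nearly all actives have a fitted effect of over 15% in size.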 An outline of the steps: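 3T3Gli1-Luc (NIH/3T3 clone, stable Gli1-Luc); 4 hr pre-incubation, then cpd in DMSO 24 hr, 37 C/5% CO2; luciferase reagent 30 min RT; luminescence.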
Background: qHTS replaces the single test concentration by a dilution series.

Experiment [2] is described as follows: qHTS assay to identify small molecule antagonists of the sonic hedgehog signaling (Shh) pathway (AID 1259369). Also: nearly all actives have a fitted effect of over 45% in size. An outline of the steps: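 3T3Gli1-Luc, conditioned-medium-stimulated, 24hr cpd, 37C/5% CO2; Gli1-driven firefly Luc luminescence after 30min RT with luciferase reagent. Cells plated 4hr before cpd.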
Experiment [3] can be described thus: qHTS assay to identify small molecule agonists of the androgen receptor (AR) signaling pathway in the presence of an antagonist - cell viability counter screen (AID 1259379; active = well fitted curve in the direction sought with a large enough effect in the repeat runs; an effect the other way counts as inactive or inconclusive;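 also: MDA-kb2 human breast cancer cells carrying an MMTV luciferase reporter; series mostly up to about 92 µM; nearly all actives have a fitted effect of over 25% in size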). The procedure, abridged: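 Cells: MDA-kb2 (MMTV-luc, AR and GR elements), 3,000/well, 5 hr settle. Added: nilutamide 3.0uM final, then compounds (15 conc.). Incubation: 16 hr, 37C, no CO2. Read-out: CellTiter-Fluor, 1 hr, fluorescence.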

Experiment [4] in a line: qHTS assay to identify small molecule agonists of the estrogen receptor beta (ER-beta) signaling pathway - cell viability counter screen (AID 1259380; active = well fitted curve in the direction sought with a large enough effect in the repeat runs; an effect the other way counts as inactive or inconclusive; also: nearly all actives have a fitted effect of over 30% in size; also: potency is read from the fitted curve at half-maximal effect). An outline of the steps: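 HEK293T ER-beta-UAS-bla; 2% CS-FBS; 6 hr pre-plate, 16 hr cpd at 37C/5% CO2; LiveBLAzer read first, then CellTiter-Glo 30 min RT, luminescence.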
A short description of experiment [5]: qHTS assay to identify small molecule antagonists of the estrogen receptor beta (ER-beta) signaling pathway - cell viability counter screen (AID 1259382; active = well fitted curve in the direction sought with a large enough effect in the repeat runs; an effect the other way counts as inactive or inconclusive;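 also: HEK293T cells carrying ER-beta-UAS-bla reporter stimulated with estradiol; series mostly up to about 92 µM; nearly all actives have a fitted effect of over 55% in size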). An outline of the steps: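 Cells: ER-beta-UAS-bla HEK293T, 2,000/well, 2% CS-FBS, 6 hr settle. Cpd + E2 (1nM final), 16 hr, 37C/5% CO2. Bla FRET substrate 2 hr RT, then CellTiter-Glo 30 min RT, luminescence.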

Experiment [6] in a line: qHTS assay to identify small molecule agonists or antagonists of the thyroid stimulating hormone receptor (TSHR) signaling pathway - wild type cell line counter screen (AID 1259384). An outline of the steps: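 Wild-type Hek293 cells, 800/well, 18 h at 37C, then compound with Ro20-1724 for 30 min RT. cAMP by HTRF (cAMP-d2/anti-cAMP cryptate), 1 h RT, fluorescence read. 15 concentrations, triplicates.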

Experiment [7] addresses Thyrotropin receptor (Homo sapiens) (UniProt P16473). The experiment in a line: qHTS assay to identify small molecule antagonists of the thyroid stimulating hormone receptor (TSHR) signaling pathway (AID 1259385). Also: nearly all actives have a fitted effect of over 20% in size. An outline of the steps:
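TSHR-HEK293 cells (800/well) plated 18 h, then compounds with Ro20-1724 and TSH at 1.5 ng/mL final, 30 min at room temperature. cAMP quantified by HTRF (cAMP-d2/anti-cAMP-cryptate, 1 h); 15 concentrations in triplicate.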

The nature of experiment [8]: qHTS assay to identify small molecule agonists of the estrogen receptor alpha (ER-alpha) signaling pathway in the presence of an antagonist - cell viability counter screen (AID 1259386; active = well fitted curve in the direction sought with a large enough effect in the repeat runs; an effect the other way counts as inactive or inconclusive;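 also: cells exposed to compounds for 22 h at 37 °C before the viability read; nearly all actives have a fitted effect of over 30% in size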; also: potency is read from the fitted curve at half-maximal effect). An outline of the steps: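 VM7Luc4E2, stripped-serum pre-culture 5 d; 24hr plating; +ICI-182,780 10.0nM final; cpds 15 conc, 22hr, 37C/5% CO2; CellTiter-Fluor added at 21hr, fluorescence 1hr later.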

For experiment [9], the target named is Progesterone receptor (Homo sapiens) (UniProt P06401). Briefly: qHTS assay to identify small molecule agonists of the progesterone receptor (PR) signaling pathway (AID 1346784). Also: nearly all actives have a fitted effect of over 30% in size. An outline of the steps: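 Reporter assay, GripTite PR-UAS-bla HEK 293T cells: 16 hr exposure to DMSO-dissolved compounds at 37C, 5% CO2, in steroid-depleted (2% charcoal-stripped FBS) medium; beta-lactamase measured by FRET fluorescence.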

Experiment [10] shares this target. The experiment in a line: qHTS assay to identify small molecule antagonists of the progesterone receptor (PR) signaling pathway (AID 1346795; active = well fitted inhibition curve with a large enough effect in the signal ratio in the repeat runs, not every such curve was filed as active; the % refers to the signal ratio; also: potency is read from the fitted curve at half-maximal effect). The procedure, abridged:
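Stimulus R5020 at 1 nM final; cells HEK293T PR-UAS-bla; medium with 2% charcoal-stripped FBS; compound exposure 16 hr at 37C, 5% CO2; detection by FRET beta-lactamase substrate, 2 hr, room temperature.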

Experiment [11] in a line: qHTS assay to identify small molecule antagonists of the progesterone receptor (PR) signaling pathway - cell viability counter screen (AID 1346798; active = well fitted curve in the direction sought with a large enough effect in the repeat runs; an effect the other way counts as inactive or inconclusive; also: series mostly up to about 92 µM; nearly all actives have a fitted effect of over 50% in size). An outline of the steps:
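In the same plates used for the beta-lactamase readout, cell viability of compound- and R5020-treated PR-UAS-bla HEK293T cells (16 hr, 37C) was assessed by CellTiter-Glo luminescence.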

Experiment [12] is described as follows: qHTS assay to identify small molecule antagonists of the TGF-beta/Smad signaling pathway - cell viability counter screen (AID 1346824; active = well fitted curve in the direction sought with a large enough effect in the repeat runs; an effect the other way counts as inactive or inconclusive; also: nearly all actives have a fitted effect of over 50% in size). An outline of the steps:
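SBE-bla HEK 293T cells, incubated overnight, then compound plus 0.25 ng/mL TGF-beta1 (stock added) for 5 hr at 37 C. Viability was read in the same wells by CellTiter-Glo luminescence after 30 min at room temperature.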

Experiment [13] is described as follows: qHTS assay to identify small molecule agonists of the TGF-beta/Smad signaling pathway - cell viability counter screen (AID 1346829; active = well fitted curve in the direction sought with a large enough effect in the repeat runs; an effect the other way counts as inactive or inconclusive; also: top concentration of the series differs between compounds; nearly all actives have a fitted effect of over 45% in size). The procedure, abridged: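 HEK 293T SBE-bla line, 5 hr compound exposure at 37 C, multiplexed CellTiter-Glo viability read by luminescence.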
Experiment [14] in a line: qHTS assay to identify small molecule agonists of the TGF-beta/Smad signaling pathway (AID 1346859; active = well fitted activation curve with a large enough effect in the signal ratio in the repeat runs, not every such curve was filed as active; the % refers to the signal ratio; also: series mostly up to about 77 µM). An outline of the steps:
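Screening used HEK 293T SBE-bla cells at 4,000/well. Test agents: 5 hr, 37 C. Detection: FRET substrate, 2 hr RT, then excitation 405 nm with emissions at 460 and 530 nm.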

In experiment [15] the target is Estrogen receptor (Homo sapiens) (UniProt P03372). Briefly: qHTS assay to identify small molecule agonists of the estrogen receptor alpha (ER-alpha) signaling pathway in the presence of an antagonist (AID 1259383). Also: top concentration of the series differs between compounds; nearly all actives have a fitted effect of over 15% in size. The procedure, abridged: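 VM7Luc4E2, endog. ER-alpha + 4×ERE-luc; charcoal-stripped FBS, phenol red-free, 5 d; 24hr plating; +10.0nM ICI-182,780 (final); cpds 15 conc, 22hr, 37C/5% CO2; ONE-Glo luminescence.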

Experiment [16] can be described thus: qHTS assay to identify small molecule agonists of the progesterone receptor (PR) signaling pathway - cell viability counter screen (AID 1346799). Also: nearly all actives have a fitted effect of over 45% in size. An outline of the steps: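 Multiplexed viability read: CellTiter-Glo luminescence, 30 min RT, following LiveBLAzer FRET measurement on PR-UAS-bla HEK293T cells exposed to compounds 16 hr.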
Experiment [17] concerns the target Thyrotropin-releasing hormone receptor (Homo sapiens) (UniProt P34981). Briefly: qHTS assay to identify small molecule antagonists of the thyrotropin-releasing hormone receptor (TRHR) signaling pathway (AID 1346877; active = well fitted inhibition curve with a large enough effect in the repeat runs, not every such curve was filed as active; also: series mostly up to about 51 µM). An outline of the steps:
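Intracellular calcium fluorescence, read kinetically every second over 3 min, reports TRH-evoked signalling in HEK293 cells carrying TRHR. Test compounds were added 5 min ahead of a 1 nM TRH challenge.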

The target in experiment [18] is Estrogen receptor beta (Homo sapiens) (UniProt Q92731). Briefly: qHTS assay to identify small molecule agonists of the estrogen receptor beta (ER-beta) signaling pathway (AID 1259377; active = well fitted activation curve with a large enough effect in the signal ratio in the repeat runs, not every such curve was filed as active; the % refers to the signal ratio). The procedure, abridged: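 Reporter cells (HEK293T, ER-beta-UAS-bla) receive compounds or DMSO after a 6 hr pre-incubation. They then incubate 16 hr at 37C/5% CO2, and fluorescence from LiveBLAzer B/G substrate is measured after 2 hours at room temperature.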

Several values for one entry are separate records, joined by “and”; a condition that tells them apart may be missing. Equal values may be shown once. Inconclusive results are not listed. Some compounds were tested as several samples or in several runs, with calls that do not always agree. Activity calls are given as the source filed them. Unless noted, calls follow the shape of the full dose curve.

Progesterone receptor (Homo sapiens), sequence (P06401 whole entry, looked up): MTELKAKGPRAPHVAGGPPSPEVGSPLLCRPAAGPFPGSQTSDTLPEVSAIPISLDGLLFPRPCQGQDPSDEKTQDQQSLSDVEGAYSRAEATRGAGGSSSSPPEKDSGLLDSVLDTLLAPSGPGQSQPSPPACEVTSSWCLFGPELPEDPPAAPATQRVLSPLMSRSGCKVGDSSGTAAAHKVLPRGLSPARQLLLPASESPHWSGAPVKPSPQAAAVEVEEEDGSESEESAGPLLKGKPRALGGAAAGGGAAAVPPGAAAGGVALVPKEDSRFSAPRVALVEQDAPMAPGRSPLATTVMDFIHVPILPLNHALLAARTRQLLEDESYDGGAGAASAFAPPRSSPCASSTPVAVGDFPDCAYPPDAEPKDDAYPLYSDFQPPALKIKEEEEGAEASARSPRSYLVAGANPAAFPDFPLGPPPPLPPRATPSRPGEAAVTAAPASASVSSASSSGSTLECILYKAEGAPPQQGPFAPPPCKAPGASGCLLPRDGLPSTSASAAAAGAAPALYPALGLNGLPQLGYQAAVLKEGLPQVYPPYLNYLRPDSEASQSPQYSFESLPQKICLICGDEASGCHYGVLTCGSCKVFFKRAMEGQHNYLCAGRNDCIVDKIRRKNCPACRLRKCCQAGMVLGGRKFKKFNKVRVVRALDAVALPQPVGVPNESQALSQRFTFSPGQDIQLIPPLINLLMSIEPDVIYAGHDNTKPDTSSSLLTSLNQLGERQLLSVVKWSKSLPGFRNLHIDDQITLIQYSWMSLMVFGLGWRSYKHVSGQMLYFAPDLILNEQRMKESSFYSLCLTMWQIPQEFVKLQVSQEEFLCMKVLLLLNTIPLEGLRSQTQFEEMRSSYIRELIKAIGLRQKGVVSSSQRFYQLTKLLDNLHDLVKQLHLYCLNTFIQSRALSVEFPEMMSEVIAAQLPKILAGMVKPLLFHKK
Thyrotropin receptor (Homo sapiens), sequence (P16473 whole entry, looked up): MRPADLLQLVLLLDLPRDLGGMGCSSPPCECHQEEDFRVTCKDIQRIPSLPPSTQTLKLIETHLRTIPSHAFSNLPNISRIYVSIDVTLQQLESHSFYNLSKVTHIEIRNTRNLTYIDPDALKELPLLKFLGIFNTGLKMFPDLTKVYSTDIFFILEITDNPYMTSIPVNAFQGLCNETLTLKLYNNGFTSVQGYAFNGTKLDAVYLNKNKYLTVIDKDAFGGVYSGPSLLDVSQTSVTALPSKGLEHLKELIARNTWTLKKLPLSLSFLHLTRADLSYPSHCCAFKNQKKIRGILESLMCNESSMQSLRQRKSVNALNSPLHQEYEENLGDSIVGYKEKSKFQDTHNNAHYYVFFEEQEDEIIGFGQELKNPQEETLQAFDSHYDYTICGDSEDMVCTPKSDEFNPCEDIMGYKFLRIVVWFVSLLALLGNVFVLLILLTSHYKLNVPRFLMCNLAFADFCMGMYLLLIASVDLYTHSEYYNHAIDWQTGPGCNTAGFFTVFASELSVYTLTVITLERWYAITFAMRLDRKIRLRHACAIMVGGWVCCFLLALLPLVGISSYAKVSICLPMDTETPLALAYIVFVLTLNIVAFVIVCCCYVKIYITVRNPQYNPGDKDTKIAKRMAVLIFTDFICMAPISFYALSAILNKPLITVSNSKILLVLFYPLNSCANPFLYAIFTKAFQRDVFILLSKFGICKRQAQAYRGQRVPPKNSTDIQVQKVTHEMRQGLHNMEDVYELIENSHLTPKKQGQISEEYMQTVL
Estrogen receptor (Homo sapiens), sequence (P03372 whole entry, looked up): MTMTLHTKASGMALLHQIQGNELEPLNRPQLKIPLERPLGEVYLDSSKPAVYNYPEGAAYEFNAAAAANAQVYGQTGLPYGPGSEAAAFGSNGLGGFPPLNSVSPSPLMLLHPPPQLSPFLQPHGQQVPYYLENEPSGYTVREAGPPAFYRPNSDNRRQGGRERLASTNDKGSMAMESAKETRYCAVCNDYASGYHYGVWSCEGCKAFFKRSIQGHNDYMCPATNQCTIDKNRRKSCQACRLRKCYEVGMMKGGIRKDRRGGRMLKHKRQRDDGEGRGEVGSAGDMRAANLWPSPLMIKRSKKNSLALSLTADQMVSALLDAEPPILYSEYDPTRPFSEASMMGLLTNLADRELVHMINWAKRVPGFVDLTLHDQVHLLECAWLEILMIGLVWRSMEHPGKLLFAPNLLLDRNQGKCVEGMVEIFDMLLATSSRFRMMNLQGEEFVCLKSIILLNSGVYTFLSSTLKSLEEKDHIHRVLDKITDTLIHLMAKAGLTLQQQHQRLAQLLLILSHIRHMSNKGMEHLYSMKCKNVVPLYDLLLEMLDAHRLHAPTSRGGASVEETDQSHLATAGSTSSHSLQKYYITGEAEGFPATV
Thyrotropin-releasing hormone receptor (Homo sapiens), sequence (P34981 whole entry, looked up): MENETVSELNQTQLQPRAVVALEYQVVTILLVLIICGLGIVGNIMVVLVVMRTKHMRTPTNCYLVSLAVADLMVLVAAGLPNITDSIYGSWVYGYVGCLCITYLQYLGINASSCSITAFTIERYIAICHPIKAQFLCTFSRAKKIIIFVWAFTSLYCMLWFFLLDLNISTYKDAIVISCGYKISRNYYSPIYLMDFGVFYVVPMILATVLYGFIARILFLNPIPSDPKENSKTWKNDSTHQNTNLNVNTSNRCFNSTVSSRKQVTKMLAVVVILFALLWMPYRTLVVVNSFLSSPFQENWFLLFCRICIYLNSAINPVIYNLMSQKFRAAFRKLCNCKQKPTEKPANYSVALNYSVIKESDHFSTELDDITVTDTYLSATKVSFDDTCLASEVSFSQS
Estrogen receptor beta (Homo sapiens), sequence (Q92731 whole entry, looked up): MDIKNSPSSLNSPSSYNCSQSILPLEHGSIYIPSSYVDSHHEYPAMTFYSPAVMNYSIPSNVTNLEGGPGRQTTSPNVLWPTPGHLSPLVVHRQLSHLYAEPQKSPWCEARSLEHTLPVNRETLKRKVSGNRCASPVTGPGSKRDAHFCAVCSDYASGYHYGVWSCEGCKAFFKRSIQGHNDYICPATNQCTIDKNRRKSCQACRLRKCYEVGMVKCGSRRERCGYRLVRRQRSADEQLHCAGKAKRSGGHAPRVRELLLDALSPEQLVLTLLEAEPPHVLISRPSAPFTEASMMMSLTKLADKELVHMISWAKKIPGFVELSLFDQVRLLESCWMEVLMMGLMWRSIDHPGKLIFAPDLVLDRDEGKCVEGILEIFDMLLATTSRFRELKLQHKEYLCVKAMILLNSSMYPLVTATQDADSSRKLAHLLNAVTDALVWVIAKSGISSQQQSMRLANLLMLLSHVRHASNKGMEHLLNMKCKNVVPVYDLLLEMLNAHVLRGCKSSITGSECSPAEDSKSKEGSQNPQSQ

For the molecule `CCCCCCCCCCC=CC1CC(=O)OC1=O` (configuration not stated), the molecule was classed as inactive in experiment [1], in experiment [6], in experiment [7] and in experiment [14]. For the same molecule, the Potency entry in experiment [2], in [3], in experiment [4], in experiment [5], in experiment [8] and in experiment [9] was “inactive” in each case. For the same molecule, the Potency result in [10], in [11], in [12] and in [13] was “inactive” each time.
For `CCCCOCCO`, the result in experiment [1], in experiment [6], in experiment [7], in experiment [14] and in experiment [17] was inactive. The Potency result in experiment [2], in experiment [4], in experiment [5], in experiment [15], in experiment [8] and in experiment [9] was “inactive” throughout. For the same molecule, the Potency entry in experiment [10], in [11], in [16], in experiment [12] and in experiment [13] was “inactive” each time.
In the case of `O=C(Oc1ccccc1)c1ccc(O)cc1`, the call in experiment [1], in experiment [6], in experiment [7], in experiment [14] and in [17] was inactive. Moreover, the Potency result in [2], in experiment [3], in experiment [4], in experiment [5], in [8] and in experiment [9] was “inactive” throughout. The Potency result in experiment [11], in experiment [16], in [12] and in [13] was “inactive” in each case. The Potency in experiment [10] was 61.1 µM (active).
Regarding `CCOC(=O)C1OC1c1ccccc1` (configuration not stated), the molecule was called inactive in [1], in experiment [14] and in [17]. For the same molecule, the Potency result in experiment [2], in experiment [3], in experiment [5], in [8], in experiment [9] and in experiment [10] was “inactive” each time. In addition, the Potency entry in experiment [11], in experiment [12] and in experiment [13] was “inactive” in each case.
With `Oc1ccc2ccccc2c1N=Nc1ccccc1`, the result in experiment [1], in experiment [6], in experiment [7], in [14] and in experiment [17] was inactive. Further, the Potency entry in experiment [2], in experiment [18], in [5], in experiment [15], in experiment [9] and in experiment [11] was “inactive” each time. The Potency entry in experiment [12] and in experiment [13] was “inactive” in each case. For the same molecule, the Potency in experiment [8] is 21.7 µM (active) and 19.3 µM (active); in experiment [10], 24.3 µM (active).
Regarding `CCCCCCOC(C)=O`, the call in experiment [1], in [6], in [7] and in experiment [14] was inactive. Further, the Potency result in experiment [2], in experiment [3], in [5], in experiment [15], in experiment [8] and in experiment [9] was “inactive” throughout. Also, the Potency result in [10], in experiment [12] and in [13] was “inactive” in each case. Moreover, the Potency result in [4] is “inactive and 30.6 µM (active)”.
As for `COCC(C)O` (configuration not stated), the call in [1], in experiment [6], in [7], in [14] and in experiment [17] was inactive. In addition, the Potency entry in experiment [2], in [4], in experiment [5], in experiment [15], in [8] and in experiment [9] was “inactive” each time. In addition, the Potency result in [10], in experiment [11], in [16] and in experiment [13] was “inactive” throughout.

The values are drawn from PubChem BioAssay (Tox21).
